In all, about 33,000 sequences were measured (“e-score”: median about -0.053, highest 2% from about 0.38 on). The entries come from a sample that favours the highest values as a whole.

The assay concerns the target T1, SIX1 homeodomain (reference allele) (human, UniProt Q15475 108-198).
T1 sequence: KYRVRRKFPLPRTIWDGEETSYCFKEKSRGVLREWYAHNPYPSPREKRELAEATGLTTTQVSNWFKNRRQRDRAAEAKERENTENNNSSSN
Briefly: universal protein binding microarray; Universal all-10-mer PBM (8x60K, AMADID 030236), 300 nM GST-tagged protein, Alexa Fluor 488 anti-GST; buffer, salt, pH and temperature not stated (as in Berger); high values mean tight binding. The note with it: protein: ivt; tags: N-terminal GST; dsDNA, one strand shown. Put shortly:
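GST-tagged homeodomains were made by in vitro transcription/translation and quantified by anti-GST western blot against a recombinant GST standard curve. They were applied in duplicate at 300 nM final concentration to universal 'all 10-mer' protein binding microarrays (8×60K format). Binding was quantified as 8-mer E-scores with the Universal PBM Analysis Suite.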
CGATAACC: the binding signal is 0.2329 ± 0.00167 E-score. The same measure for GGAGGATA: 0.387 ± 0.0115 E-score; for CTTATCCC: 0.235 ± 0.0469 E-score. With AATACATC, the binding signal is 0.204 ± 0.0447 E-score. The same measure for AGAATACT: 0.208 ± 0.057 E-score; for CCTATCCC: 0.291 ± 0.0369 E-score; for GGATAGAC: 0.151 ± 0.00296 E-score.

For CATATACG, the binding signal worked out at 0.24 ± 0.0369 E-score. Take AATACGGC: the binding signal came out at 0.252 ± 0.0178 E-score. Turning to CATAATCC, the binding signal was 0.3 ± 0.0272 E-score. The same measure for ACACGGCT: 0.2 ± 0.00761 E-score; for ATCCGATG: 0.253 ± 0.0575 E-score. In the case of TACCCGCA, the binding signal was found to be 0.161 ± 0.0756 E-score. The same measure for ACCTGATA: 0.401 ± 0.0362 E-score; for ATAGTCTC: 0.151 ± 0.0259 E-score. With CAGGTAGA, the binding signal was determined as 0.15 ± 0.00481 E-score. Regarding ACGGTATC, the binding signal was 0.461 ± 0.00576 E-score. For the sequence ATACGCGG, the binding signal amounted to 0.182 ± 0.0649 E-score. For GATCGAGA the value was 0.295 ± 0.041 E-score.

Regarding ATGAGACC, the binding signal was 0.295 ± 0.00298 E-score.

Turning to ATCTAATA, the binding signal was 0.237 ± 0.0442 E-score. For ATACGTCG the value was 0.284 ± 0.0738 E-score; for TCATATCA, 0.418 ± 0.0507 E-score. As to GGTATCTA, the binding signal came to 0.426 ± 0.0126 E-score. For CAATATCA the value was 0.306 ± 0.111 E-score; for CTTCGATC, 0.152 ± 0.112 E-score.

Turning to CGCGATAC, the binding signal amounted to 0.458 ± 0.000728 E-score. As for GATAATGA, the binding signal came to 0.174 ± 0.0154 E-score. As to GGTGGATA, the binding signal amounted to 0.362 E-score. For GATAGCGA the value was 0.251 ± 0.00148 E-score; for ATGGATAG, 0.247 ± 0.00822 E-score. For GTATAACA, the binding signal came to 0.238 ± 0.00858 E-score. Regarding GCTAATAC, the binding signal amounted to 0.244 ± 0.0389 E-score.

As to TATAGCGA, the binding signal was 0.164 ± 0.0391 E-score.

As for ATCAAGAT, the binding signal was 0.209 ± 0.0291 E-score. The same measure for ATCACCCC: 0.302 ± 0.0208 E-score. For ACATATAC the value was 0.244 ± 0.0208 E-score; for AATACCCG, 0.293 ± 0.0206 E-score; for ATCAGGGG, 0.307 ± 0.019 E-score. As to CCTATCAG, the binding signal turned out to be 0.326 ± 0.00869 E-score. For GTGTATGA the value was 0.17 ± 0.0805 E-score. With ACGCTATC, the binding signal was determined as 0.296 ± 0.0306 E-score. As for ATAGGATA, the binding signal worked out at 0.415 ± 0.0252 E-score. AAGTATTA: the binding signal was 0.254 ± 0.109 E-score. The same measure for CAGATAAC: 0.191 ± 0.0157 E-score. For CCCTATCA the value was 0.429 ± 0.0145 E-score; for ATATCTAG, 0.285 ± 0.0844 E-score.

With GATAGGAC, the binding signal came to 0.22 ± 0.0517 E-score. In the case of AGATATTG, the binding signal turned out to be 0.311 ± 0.0669 E-score. In the case of AGGATTAA, the binding signal came out at 0.243 ± 0.0865 E-score.

Take CATGATCC: the binding signal worked out at 0.394 ± 0.00778 E-score. With CGGATTGA, the binding signal worked out at 0.305 ± 0.0268 E-score. The same measure for CAAGGATC: 0.351 ± 0.0137 E-score; for CGTATAAA: 0.219 ± 0.0801 E-score; for AATGGGAT: 0.213 ± 0.0227 E-score. With ATATGTAG, the binding signal was found to be 0.151 ± 0.0301 E-score. Take CGGATCTA: the binding signal came out at 0.318 ± 0.04 E-score. For ATACTAAG, the binding signal came to 0.209 ± 0.0591 E-score. For CGATAGGA the value was 0.26 ± 0.0286 E-score.

As to GATCACGA, the binding signal was determined as 0.273 ± 0.0518 E-score.

For ATCTCCGA, the binding signal was found to be 0.258 ± 0.0265 E-score.

Take ACAATATG: the binding signal was found to be 0.239 ± 0.0268 E-score. For TGAAACCA the value was 0.163 ± 0.0347 E-score; for GATGGGGA, 0.191 ± 0.049 E-score; for AAATATCC, 0.271 ± 0.0279 E-score.

As to CGACACCA, the binding signal is 0.416 ± 0.0371 E-score. The same measure for ATACTCGG: 0.316 ± 0.01 E-score; for GATCACCA: 0.334 ± 0.0295 E-score. For AGTATCGC the value was 0.435 ± 0.0231 E-score. In the case of CTATCAAC, the binding signal stood at 0.29 ± 0.0532 E-score. For ATGTATTG the value was 0.209 ± 0.0502 E-score; for GTGGTATA, 0.3 ± 0.0344 E-score; for ACTATCAA, 0.253 ± 0.0636 E-score.

GTATCGAA: the binding signal came out at 0.43 ± 0.00911 E-score. As for TATCAATA, the binding signal came to 0.407 ± 0.0444 E-score. The same measure for ATCTGTCA: 0.208 ± 0.00539 E-score; for ACACCCGG: 0.344 ± 0.043 E-score. For CGCATATC the value was 0.414 ± 0.0167 E-score. For GATCCCCA the value was 0.387 ± 0.046 E-score.

For ATACAGGG, the binding signal is 0.295 ± 0.0454 E-score. The same measure for GACACCAA: 0.364 ± 0.0101 E-score. On to ATATTAAC, for which the binding signal turned out to be 0.156 ± 0.0934 E-score.

As to ACCGATGA, the binding signal was determined as 0.17 ± 0.0208 E-score. As to ATACCCCA, the binding signal was 0.43 ± 0.00878 E-score. The same measure for CGTATATC: 0.336 ± 0.0303 E-score; for GGAGATAC: 0.41 ± 0.00953 E-score.

(Values after article PMC10668032, “Altered binding affinity of SIX1-Q177R correlates with enhanced WNT5A and WNT pathway effector expression in Wilms tumor”.)
